Assay outcomes: PubChem BioAssay, National Center for Advancing Translational Sciences (NCATS)
Pf growth 96h – P. falciparum growth inhibition at 96 hours | P. falciparum luciferase reporter growth, 96 h | Potency, µM (highest dose often 28.7 µM), actives largely listed as inhibitors | 320,000 tested, 6.9% active | AID 504834
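P. falciparum expressing integrated firefly luciferase, in erythrocytes at 2% hematocrit, 0.05% parasitemia, incubated with compounds 96 h at 37 C, 5% CO2. Growth inhibition read as loss of luminescence; two-generation exposure targets delayed-death apicoplast inhibitors.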
Shiga toxin inh – Shiga toxin inhibition | inhibition, % at 38.7 µM | Vero cells, Shiga toxin protein synthesis inhibition reporter | 290,000 tested, 9.2% active; in the data active = inhibition mostly above about 28%, no sharp cut-off; inactive = mostly below about 43%
AMA1 RON2 block – inhibitors of Plasmodium falciparum AMA1-RON2 interaction; AlphaScreen AMA1-biotinylated RON2 peptide binding; Potency, µM (highest dose often 58.2 µM), most hits filed as inhibitors; 360,000 tested, 0.2% active; AID 720542; note: nearly all actives have a fitted effect of over 45% in size
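AMA1 (3D7) with his tag at 25 nM final met compounds first, then biotinylated RON2 peptide at 25 nM; detection used donor plus acceptor beads, 10 µg/mL apiece, read by AlphaScreen after 30 min at room temperature.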
SARS PLpro yeast – inhibitors of SARS-CoV papain-like protease in yeast; S. cerevisiae expressing SARS-CoV PLpro, growth rescue; Potency, µM (doses to about 32.9 µM), usual class: activators; 330,000 tested, 0.19% active; calls by dose curve; note: nearly all actives have a fitted effect of over 55% in size
Pf growth 48h – inhibits P. falciparum growth in the first generation, 48 h. P. falciparum luciferase growth in erythrocytes, 48 h. Potency, µM (highest dose often 28.7 µM), most hits filed as inhibitors. 310,000 tested, 5.9% active
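Firefly luciferase activity from engineered P. falciparum reports growth; inhibitors lower the luminescent signal. Cultures contained 2% hematocrit erythrocytes at 0.1% final parasitemia.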
Cycloheximide cs – counter-screen hit for Shiga toxin inhibitors, cycloheximide; cell reporter, cycloheximide protein synthesis inhibition counterscreen; max response, %; 300,000 tested, 12% active; AID 2314; in the data active = max response mostly above about 13%, no sharp cut-off; inactive = mostly below about 14%; note: read at 38.3 µM for the half of the compounds with a filed dose
A number is an active result. Hits are enriched below; roughly 19% of the tested compounds scored in any of these assays. Unless noted, calls come from the whole dose curve; as a rule, active = well fitted curve in the direction sought with a large enough effect; inconclusive = small, poorly fitted or top-dose-only effect, or another doubt; inactive = no such curve, though single readings can be large; an effect the other way counts as inactive or inconclusive.

How did O=c1oc(CCO)cc2ccccc12 do in these assays?
AMA1 RON2 block: inactive; SARS PLpro yeast: inactive

Results for Cc1cccc(OCCSc2nncn2C)c1 ?
Pf growth 96h: inactive; Shiga toxin inh: inactive; AMA1 RON2 block: inactive; SARS PLpro yeast: inactive; Pf growth 48h: inactive; Cycloheximide cs: 32.8

How did CSc1nc2ccc(NS(=O)(=O)c3ccc(Cl)s3)cc2s1 do in these assays?
Pf growth 96h: inactive; Shiga toxin inh: inactive; AMA1 RON2 block: inactive; SARS PLpro yeast: inactive; Pf growth 48h: inactive; Cycloheximide cs: inactive

Results for CCCc1nnc(NC(=O)CCC(=O)Nc2ccc(F)cc2)s1 ?
Pf growth 96h: inactive; Shiga toxin inh: inactive; AMA1 RON2 block: inactive; SARS PLpro yeast: inactive; Pf growth 48h: inactive; Cycloheximide cs: inactive

How did C#CCOCCOCCOCCNc1nc(N2CCOCC2)nc(N2CCN(C(=O)CCCCCCCCCCNC(=O)[C@@H](CCSC)n3cc(CCO)nn3)CC2)n1 do in these assays?
Pf growth 96h: inconclusive; AMA1 RON2 block: inactive; SARS PLpro yeast: inactive; Pf growth 48h: 0.657µM

What do the screens show for `CCC(C)NC(=O)CNC(=S)N(Cc1ccc(F)cc1)C1CCCCC1` (stereo not drawn)?
Pf growth 96h: inconclusive; Shiga toxin inh: inactive; AMA1 RON2 block: inactive; SARS PLpro yeast: inactive; Pf growth 48h: inconclusive; Cycloheximide cs: inactive

Results for COc1cccc2cc(C(=O)NCCc3ccccc3)c(=O)oc12 ?
Pf growth 96h: inactive; Shiga toxin inh: inactive; AMA1 RON2 block: inactive; SARS PLpro yeast: inactive; Pf growth 48h: inactive; Cycloheximide cs: 17

Results for CCOC(=O)c1sc(=NC(=O)COc2ccc(Cl)cc2)n(C)c1C ?
Pf growth 96h: inconclusive; Shiga toxin inh: inactive; AMA1 RON2 block: inactive; SARS PLpro yeast: inactive; Pf growth 48h: inactive; Cycloheximide cs: inactive

How did CCOc1cc(CNCCO)cc(Br)c1OCc1ccccc1Cl do in these assays?
Pf growth 96h: 12µM; Shiga toxin inh: inactive; AMA1 RON2 block: inactive; SARS PLpro yeast: inactive; Pf growth 48h: 10µM; Cycloheximide cs: inactive

What do the screens show for `Cc1cccc2sc(N(CCCN(C)C)C(=O)CN3C(=O)c4ccccc4C3=O)nc12`?
Pf growth 96h: inactive; Shiga toxin inh: inactive; AMA1 RON2 block: inactive; SARS PLpro yeast: inactive; Pf growth 48h: inactive; Cycloheximide cs: inactive

How did O=C(C[n+]1ccc(C(=O)NCc2ccccc2)cc1)c1ccc(F)cc1 do in these assays?
AMA1 RON2 block: inactive

Results for COc1ccc(NC(=O)COc2ccccc2Cc2ccccc2)cc1S(=O)(=O)N1CCOCC1 ?
Pf growth 96h: 5.2µM; AMA1 RON2 block: inactive; SARS PLpro yeast: inactive; Pf growth 48h: 12µM

What do the screens show for `O=C(NCc1ccccc1)C1=C[C@H](c2coc3ccccc3c2=O)C[C@H](OCCCCO)O1`?
Pf growth 96h: 10.4µM; Shiga toxin inh: inactive; AMA1 RON2 block: inactive; SARS PLpro yeast: inactive; Pf growth 48h: inconclusive; Cycloheximide cs: inactive

Results for COCCn1c(C(C)C)nc2ccccc21 ?
Pf growth 96h: inactive; Shiga toxin inh: inactive; AMA1 RON2 block: inactive; SARS PLpro yeast: inactive; Pf growth 48h: inactive; Cycloheximide cs: inactive

What do the screens show for `O=C(NCC(c1cccs1)N1CCOCC1)C1CCN(S(=O)(=O)c2c(Cl)cccc2Cl)CC1` (stereo not drawn)?
Pf growth 96h: inconclusive; AMA1 RON2 block: inactive; SARS PLpro yeast: inactive; Pf growth 48h: 13.1µM

How did CC(C)Cn1c(N)c(C(=O)NCC2CCCO2)c2nc3ccccc3nc21 (stereo not drawn) do in these assays?
Pf growth 96h: inconclusive; Shiga toxin inh: inactive; AMA1 RON2 block: inactive; SARS PLpro yeast: inactive; Pf growth 48h: inconclusive; Cycloheximide cs: inactive

What do the screens show for `COc1cnc(-c2ccccn2)nc1Oc1c(C)cccc1C`?
Pf growth 96h: 0.21µM; Shiga toxin inh: inactive; AMA1 RON2 block: inactive; SARS PLpro yeast: inactive; Pf growth 48h: 12µM; Cycloheximide cs: inactive

Results for CC(=O)NNc1cc(C)nc(N)n1 ?
Pf growth 96h: inactive; Shiga toxin inh: inactive; AMA1 RON2 block: inactive; SARS PLpro yeast: inactive; Pf growth 48h: inactive; Cycloheximide cs: inactive

What do the screens show for `COc1ccc(C)cc1NC(=O)NNC(=O)c1ccoc1C`?
Pf growth 96h: inactive; Shiga toxin inh: 31; AMA1 RON2 block: inactive; SARS PLpro yeast: inactive; Pf growth 48h: inactive; Cycloheximide cs: active

What do the screens show for `COc1ccc(F)cc1-c1cc(NC=O)c2ncc(-c3cccc(C(F)(F)F)c3)n2c1`?
AMA1 RON2 block: inactive

How did CCN(CC)CCOc1ccc(Br)cc1 do in these assays?
Pf growth 96h: 2.62µM; Shiga toxin inh: inactive; AMA1 RON2 block: inactive; SARS PLpro yeast: inactive; Pf growth 48h: inactive; Cycloheximide cs: inactive

What do the screens show for `CN1C(=O)N(C)C(=O)C2(Cc3cc(NC(=O)c4ccccc4)ccc3N3CCCC32)C1=O` (stereo not drawn)?
Pf growth 96h: 10µM; Shiga toxin inh: inactive; AMA1 RON2 block: inactive; SARS PLpro yeast: inactive; Pf growth 48h: 9.3µM; Cycloheximide cs: inactive

Results for OCC1(CCOc2ccccc2)CCN(Cc2nc3ccc(F)cc3[nH]2)CC1 ?
Pf growth 96h: inactive; Shiga toxin inh: inactive; AMA1 RON2 block: inactive; SARS PLpro yeast: inactive; Pf growth 48h: inconclusive; Cycloheximide cs: inactive

Results for O=C(/C=C/c1ccc(OCCCF)cc1)Nc1ccnc(-c2ccncc2)n1 ?
Pf growth 96h: 13.1µM; Shiga toxin inh: inactive; AMA1 RON2 block: inactive; SARS PLpro yeast: inactive; Pf growth 48h: 13.1µM; Cycloheximide cs: inactive

How did CC(C)(C)C1CCc2c(sc(NC(=O)c3ccncc3)c2C(N)=O)C1 (stereo not drawn) do in these assays?
Pf growth 96h: inactive; Shiga toxin inh: inactive; AMA1 RON2 block: inactive; SARS PLpro yeast: inactive; Pf growth 48h: inactive; Cycloheximide cs: 15.5

What do the screens show for `COc1ccc(-n2c(C)cc(C(=O)CN3C(=O)c4ccccc4C3=O)c2C)cc1`?
Pf growth 96h: inconclusive; Shiga toxin inh: inactive; AMA1 RON2 block: inactive; SARS PLpro yeast: inactive; Pf growth 48h: inactive; Cycloheximide cs: 20

How did CC(C)OC(=O)c1ccc(NC(=O)c2ccccc2)cc1 do in these assays?
Pf growth 96h: inconclusive; Shiga toxin inh: 69; AMA1 RON2 block: inactive; SARS PLpro yeast: inactive; Pf growth 48h: inconclusive; Cycloheximide cs: 66

How did C[C@H](CO)N1C[C@H](C)[C@@H](CN(C)Cc2cccc(O)c2)OCc2cnnn2CCCC1=O do in these assays?
AMA1 RON2 block: inactive

Results for CC1(c2nnc(Cc3ccccc3)o2)CC(c2ccccc2[N+](=O)[O-])=NO1 (stereo not drawn) ?
Pf growth 96h: inactive; AMA1 RON2 block: inactive; SARS PLpro yeast: inactive; Pf growth 48h: inactive
